Data as given in PubChem BioAssay AID1159580 (chemical genetic matrix, 2015).
“And” between values parts separate entries of the source, which are not always exact repeats. Equal entries are not always repeated. The whole screen tested about 5,500 compounds, of which about 2,000 (36%) were called active. Another 18% or so got no clear call; they are omitted. Cut-off read from the data, not from the text of the source: active = normalized growth mostly below about 0.91 (no sharp cut-off); inconclusive = no clear call, values can overlap the other calls; inactive = mostly above about 0.92. The list shows a part of the results.

Assay: chemical genetic growth profiling, strain panel (AID 1159580);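 note: tested at 20 µM; growth read once vehicle control cultures reached saturation at 30 °C; 1 = growth at the plate median or of vehicle wells; lower values mean less growth of the strain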
Conditions: S. cerevisiae deletion strains, growth OD

Measured: normalized growth

COc1ccc2c(c1)c(CC(=O)O)c(C)n2C(=O)c1ccc(Cl)cc1
inactive: locus YAL013W, strain DEP1, hits give low values 1.01 | locus YAL021C, strain ccr4, hits give low values 0.987 | locus YAL026C, strain drs2, hits give low values 0.974 | locus YAL030W, strain snc1, hits give low values 0.988 | locus YAL040C, strain CLN3, hits give low values 0.997 | locus YBL061C, strain skt5, hits give low values 0.959 | locus YBR009C, strain hhf1, hits give low values 0.931 | locus YBR021W, strain FUR4, hits give low values 1 | locus YBR023C, strain chs3, hits give low values 0.969 | locus YBR171W, strain sec66, hits give low values 0.967 | locus YBR229C, strain ROT2, hits give low values 1 | locus YBR231C, strain swc5, hits give low values 0.972 | locus YBR279W, strain paf1, hits give low values 0.988 | locus YCL011C, strain gbp2, hits give low values 0.921 | locus YCL016C, strain dcc1, hits give low values 0.919 | locus YCL029C, strain bik1, hits give low values 0.988 | locus YCL061C, strain MRC1 (second series), hits give low values 1.01 | locus YCL061C, strain MRC1, hits give low values 0.96 | locus YCL069W, strain vba3, hits give low values 0.986 | locus YCR088W, strain abp1, hits give low values 0.99 | locus YDL005C, strain med2, hits give low values 0.973 | locus YDL035C, strain GPR1, hits give low values 1.02 | locus YDL040C, strain nat1, hits give low values 0.991 | locus YDL074C, strain BRE1, hits give low values 1.02 | locus YDL101C, strain DUN1, hits give low values 1.01 | locus YDL185W, strain tfp1, hits give low values 0.973 | locus YDL192W, strain arf1, hits give low values 0.998 | locus YDR001C, strain nth1, hits give low values 0.978 | locus YDR069C, strain doa4, hits give low values 1.01 | locus YDR101C, strain arx1, hits give low values 1.02 | locus YDR137W, strain rgp1, hits give low values 0.95 | locus YDR159W, strain sac3, hits give low values 1.01 | locus YDR162C, strain NBP2, hits give low values 0.995 | locus YDR195W, strain ref2 1.02 | locus YDR297W, strain sur2, hits give low values 1.01 | locus YDR318W, strain mcm21, hits give low values 0.979 | locus YDR334W, strain swr1, hits give low values 0.981 | locus YDR335W, strain msn5, hits give low values 0.991 | locus YDR363W, strain ESC2, hits give low values 0.996 | locus YDR388W, hits give low values 0.982 | locus YDR392W, strain spt3, hits give low values 0.885 | locus YDR502C, strain sam2, hits give low values 0.981 | locus YEL003W, strain gim4, hits give low values 1 | locus YEL037C, strain rad23, hits give low values 0.961 | locus YEL061C, strain CIN8 (second series), hits give low values 0.979 | locus YEL061C, strain CIN8, hits give low values 1 | locus YER002W, strain NOP16, hits give low values 1.02 | locus YER015W, strain faa2, hits give low values 0.976 | locus YER016W, strain bim1, hits give low values 0.989 | locus YER110C, hits give low values 0.986 | locus YER111C, strain swi4, hits give low values 0.98 | locus YER155C, strain BEM2 (second series), hits give low values 0.874 | locus YER155C, strain BEM2, hits give low values 0.989 | locus YER167W, strain BCK2, hits give low values 0.995 | locus YFR010W, strain ubp6, hits give low values 0.975 | locus YGL078C, strain dbp3, hits give low values 0.978 | locus YGL086W, strain mad1, hits give low values 0.995 | locus YGL167C, strain pmr1, hits give low values 0.983 | locus YGL173C, strain kem1, hits give low values 0.985 | locus YGL227W, strain vid30, hits give low values 0.976 | locus YGL240W, strain doc1, hits give low values 1.01 | locus YGL248W, strain PDE1, hits give low values 1.01 | locus YGL253W, strain hxk2, hits give low values 0.993 | locus YGR135W, strain pre9, hits give low values 0.963 | locus YGR252W, strain gcn5, hits give low values 0.94 | locus YHR013C, strain ard1, hits give low values 0.968 | locus YHR027C, strain rpn1, hits give low values 0.981 | locus YHR030C, strain SLT2, hits give low values 1.01 and 0.952 | locus YHR079C, strain IRE1 (second series), hits give low values 0.987 | locus YHR079C, strain IRE1, hits give low values 0.96 | locus YHR094C, strain hxt1, hits give low values 0.975 | locus YHR129C, strain ARP1, hits give low values 1.01 | locus YHR142W, strain chs7, hits give low values 0.912 | locus YHR200W, strain rpn10, hits give low values 0.99 | locus YIL066C, strain RNR3, hits give low values 1 | locus YIL073C, strain SPO22, hits give low values 0.987 | locus YIL125W, strain kgd1, hits give low values 0.945 | locus YIR030C, strain dcg1, hits give low values 0.986 | locus YJL092W, strain hpr5, hits give low values 0.92 | locus YJL095W, strain BCK1 (second series), hits give low values 0.996 | locus YJL095W, strain BCK1, hits give low values 1 and 0.969 | locus YJL115W, strain asf1, hits give low values 0.969 | locus YJL129C, strain trk1, hits give low values 0.909 | locus YJL134W, strain LCB3, hits give low values 0.997 | locus YJL154C, strain vps35, hits give low values 0.989 | locus YJL164C, strain tpk1, hits give low values 0.976 | locus YJL166W, strain qcr8, hits give low values 0.977 | locus YJL168C, strain set2, hits give low values 0.979 | locus YJL187C, strain SWE1 (second series), hits give low values 1 | locus YJL187C, strain SWE1, hits give low values 0.991 | locus YJR043C, strain POL32, hits give low values 1.02 | locus YJR066W, strain TOR1, hits give low values 0.911
